# Data as given in article PMC5540273 (PLoS ONE, 2017).
# Values joined by “and” are separate entries in the source; they are usually repeats but may differ in a detail not shown here. Equal entries are not always repeated. Where two headings read alike, the source gives them in different places.
# Assays:
# QSK = conditions: n = 1
# RAF1 = conditions: n = 1
# RET = conditions: n = 1
# RIOK1 = conditions: n = 1
# RIOK2 = conditions: n = 1
# RIOK3 = conditions: n = 1
# RIPK1 = conditions: n = 1
# RIPK2 = conditions: n = 1
# RIPK4 = conditions: n = 1
# RIPK5 = conditions: concentration: 1 μM, replicates: in singlicate; n = 1
# [1] = concentration: 1 μM, replicates: in singlicate
# [2] = concentration: 1 μM,replicates: in singlicate, 1 µM
# 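Note: KINOMEscan kinase panel screen.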
Structure (SMILES),%Inh (QSK; [1]),%Inh (RAF1; [1]),%Inh (RET; [1]),%Inh (RIOK1; [1]),%Inh (RIOK2; [1]),%Inh (RIOK3; [1]),%Inh (RIPK1; [1]),%Inh (RIPK2; [1]),%Inh (RIPK4; [1]),%Inh (RIPK5),%Inh (QSK; [2]),%Inh (RAF1; [2]),%Inh (RET; [2]),%Inh (RIOK1; [2]),%Inh (RIOK2; [2]),%Inh (RIOK3; [2]),%Inh (RIPK1; [2]),%Inh (RIPK2; [2]),%Inh (RIPK4; [2])
O=C(Nc1ccc2c(c1)OCO2)NC1CCN(c2ccnc(Nc3ccc(F)cc3)n2)C1 (centres unmarked) [GSK1379724],8%,16%,22%,9%,0%,5%,0%,0%,11%,0%,–,–,–,–,–,–,–,–,–
Clc1cc(Cl)cc(Nc2ccnc(Nc3cc(Cl)cc(Cl)c3)n2)c1 [GSK175726],0%,17%,10%,34%,91.7%,35%,0%,41%,10%,6%,–,–,–,–,–,–,–,–,–
COc1cc2ncnc(Nc3ccc4nc(-c5ccccc5)[nH]c4c3)c2cc1OC.Cl [GW282450],0%,10%,33%,51%,11%,25%,18%,27%,1%,0%,–,–,–,–,–,–,–,–,–
CSc1nn2c(=O)cc(N3CCOCC3)nc2n1Cc1cccc(C(F)(F)F)c1C [GSK2363608],–,–,–,–,–,–,–,–,–,0%,55% and 8%,14% and 11%,19% and 56%,37% and 10%,19% and 5%,39% and 0%,26% and 0%,0% and 14%,22% and 13%
Cl.O=C(Nc1cccc(-c2nn3ncccc3c2-c2ccnc(Nc3cccnc3)n2)c1)c1c(F)cccc1F [GSK312879],0%,87%,31%,31%,11%,0%,0%,18%,15%,0%,–,–,–,–,–,–,–,–,–
COc1ccc(Nc2nccc(-c3cccc(NC(=O)c4cc5cc(F)ccc5[nH]4)c3)n2)cc1 [GSK1229782],3%,13%,14%,72%,3%,50%,22%,17%,0%,25%,–,–,–,–,–,–,–,–,–
COC(=O)c1c(-c2ccccc2)c2cc(OC)ccc2c(=O)n1Cc1ccccc1,23%,85%,17%,0%,0%,0%,0%,0%,4%,24%,–,–,–,–,–,–,–,–,–
Cc1ccc(NC(=O)Nc2cccc(Cl)c2)cc1-c1ccc(C(=O)Nc2ccncc2)cc1 [GSK1398468],0%,91.4%,1%,40%,0%,59%,5%,6%,22%,0%,–,–,–,–,–,–,–,–,–
